Test results as given in PubChem BioAssay (NCATS).
Inconclusive results are not listed. A call without a number means that no potency is given here. Calls of active or inactive are those of the source. Calls follow the shape of the dose curve; as a rule, active = well fitted curve in the direction sought with a large enough effect; inconclusive = small, poorly fitted or top-dose-only effect, or another doubt; inactive = no such curve, though single readings can be large; an effect the other way counts as inactive or inconclusive.

experiment: qHTS of pediatric cancer cell lines to identify multiple opportunities for drug repurposing: Confirmatory screen for control Hh wild type fibroblast cells (AID 1347121); settings: viability qHTS; series mostly up to 45.9 µM; also: nearly all actives have a fitted effect of over 70% in size
Procedure, shortened: (§1)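 Cells (500-1,000/well) in growth media were settled 5 h at 37 degrees C, then given compounds for 48 h. Viability was read as CellTiter-Glo luminescence. Primary runs used MIPE at 11 points (0.78 nM-46 µM) and NPC at 8 points (0.59 nM-46 µM); follow-ups used 11 points.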

SMILES | outcome
C[C@](O)(CS(=O)(=O)c1ccc(F)cc1)C(=O)Nc1ccc(C#N)c(C(F)(F)F)c1 | inactive
O=P1(N(CCCl)CCCl)NCCCO1 (stereo unspecified) | inactive
COc1cccc2c1C(=O)c1c(O)c3c(c(O)c1C2=O)C[C@@](O)(C(=O)CO)CC3OC1CC(N2CCOC(OC)C2)C(O)C(C)O1 (stereo partly specified) | inactive

experiment: qHTS of pediatric cancer cell lines to identify multiple opportunities for drug repurposing: Confirmatory screen for U-2 OS cells (AID 1347122); settings: U-2 OS osteosarcoma cell viability; series mostly up to 45.9 µM; also: nearly all actives have a fitted effect of over 65% in size; also: potency is read from the fitted curve at half-maximal effect
Procedure, shortened: as §1

SMILES | Potency
C[C@](O)(CS(=O)(=O)c1ccc(F)cc1)C(=O)Nc1ccc(C#N)c(C(F)(F)F)c1 | inactive
O=P1(N(CCCl)CCCl)NCCCO1 (stereo unspecified) | inactive
COc1cccc2c1C(=O)c1c(O)c3c(c(O)c1C2=O)C[C@@](O)(C(=O)CO)CC3OC1CC(N2CCOC(OC)C2)C(O)C(C)O1 (stereo partly specified) | 73.7 nM (active)
O=C(O)CCCc1ccc(N(CCCl)CCCl)cc1 | inactive

experiment: qHTS of pediatric cancer cell lines to identify multiple opportunities for drug repurposing: Confirmatory screen for Rh41 cells (AID 1347123); settings: Rh41 rhabdomyosarcoma cells, viability/cytotoxicity qHTS; series mostly up to 45.9 µM;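 also: 48 h compound exposure; nearly all actives have a fitted effect of over 60% in size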; also: potency is read from the fitted curve at half-maximal effect
Source text: Drug repurposing or repositioning has been offered as a strategy for drug development in oncology programs. This approach has special potential for childhood cancers and other rare or orphan diseases, where the expected return on new drug development has been a disincentive to pharmaceuticals.
In this project we exploit the poly-pharmacology of drugs to discover new indications via phenotypic screening of a panel of 19 well-characterized cell lines derived from solid tumors seen in children and adolescents. The goal is to identify approved drugs with previously unrecognized anticancer properties that has the potential to reveal new mechanisms and biological processes involved in carcinogenesis or drug resistance. We employed a titration-based paradigm (quantitative high-throughput screening or qHTS), where all compounds were tested at multiple concentrations for their effect on cell viability. Concentration-response curves (CRCs) were derived directly from the primary screen, and both potency and efficacy values were used to identify compounds with robust bioactivity profiles. We screened the NIH Chemical Genomics Center (NCGC) Pharmaceutical Collection (NPC) and Mechanism Interrogation Plate (MIPE) small molecule collections of approved and investigational compounds against these cell lines; and measured metabolically active cells after 48 hours of compound treatment as a proxy for cell viability.
Assay Submitter: Nathalia J. Martinez, National Center for Advancing Translational Sciences, National Institutes of Health, Rockville, MD, USA; email: natalia.martinez@nih.gov
[1] Shen, M et al. Quantitative high-throughput phenotypic screening of pediatric cancer cell lines identifies multiple opportunities for drug repurposing. Oncotarget 2017 Dec 19;9(4):4758-4772. PMID 29435139.
The cells were obtained from University of North Carolina (UNC), Pediatric Preclinical Testing Program (PPT), and Coriell Institute (CI).
qHTS cell viability assay:
Cells were assayed in growth media at a density of 500-1,000 cells/well. Five microliters of cells were dispensed into 1,536-well, white, solid-bottom, TC-treated plates (Greiner Bio One) using a multidrop dispenser and incubated at 37 degrees C, 5% CO2, under a humidified atmosphere for 5 hours. Twenty-three nanoliters of compounds and controls (neutral control DMSO or positive control bortezomib at final concentration of 2.3 µM) were subsequently transferred by Kalypsys pintool. For primary screens, the MIPE collection was tested at 11-point dilutions (final concentrations range from 0.78 nM to 46 µM) and the NPC collection at 8-point dilutions (final concentrations range from 0.59 nM to 46 µM). Compounds tested in follow-up screens were assayed at 11-point dilutions. Cells were incubated for 48 hours, followed by addition of 3 µL of CellTiter-Glo (Promega). After a 15 min incubation at room temperature, samples were analyzed for luminescence intensity using a ViewLux High-throughput CCD imager equipped with clear filters.

SMILES | Potency
O=P1(N(CCCl)CCCl)NCCCO1 (stereo unspecified) | inactive
COc1cccc2c1C(=O)c1c(O)c3c(c(O)c1C2=O)C[C@@](O)(C(=O)CO)CC3OC1CC(N2CCOC(OC)C2)C(O)C(C)O1 (stereo partly specified) | 36.9 nM (active)
O=C(O)CCCc1ccc(N(CCCl)CCCl)cc1 | inactive

experiment: qHTS of pediatric cancer cell lines to identify multiple opportunities for drug repurposing: Confirmatory screen for RD cells (AID 1347124); settings: RD rhabdomyosarcoma cell viability; series mostly up to 45.9 µM;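 also: cells exposed to compound for 48 h before viability readout; nearly all actives have a fitted effect of over 65% in size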
Procedure, shortened: as §1

SMILES | outcome
C[C@](O)(CS(=O)(=O)c1ccc(F)cc1)C(=O)Nc1ccc(C#N)c(C(F)(F)F)c1 | inactive
O=P1(N(CCCl)CCCl)NCCCO1 (stereo unspecified) | inactive
O=C(O)CCCc1ccc(N(CCCl)CCCl)cc1 | inactive

experiment: qHTS of pediatric cancer cell lines to identify multiple opportunities for drug repurposing: Confirmatory screen for Rh18 cells (AID 1347125); settings: Rh18 rhabdomyosarcoma cells, viability; series mostly up to 45.9 µM; also: nearly all actives have a fitted effect of over 55% in size; also: potency is read from the fitted curve at half-maximal effect
Procedure, shortened: as §1

SMILES | Potency
C[C@](O)(CS(=O)(=O)c1ccc(F)cc1)C(=O)Nc1ccc(C#N)c(C(F)(F)F)c1 | inactive
O=P1(N(CCCl)CCCl)NCCCO1 (stereo unspecified) | inactive
COc1cccc2c1C(=O)c1c(O)c3c(c(O)c1C2=O)C[C@@](O)(C(=O)CO)CC3OC1CC(N2CCOC(OC)C2)C(O)C(C)O1 (stereo partly specified) | 52.2 nM (active)
O=C(O)CCCc1ccc(N(CCCl)CCCl)cc1 | inactive

experiment: qHTS of pediatric cancer cell lines to identify multiple opportunities for drug repurposing: Confirmatory screen for Rh30 cells (AID 1347126); settings: Rh30 rhabdomyosarcoma cell viability; series mostly up to 45.9 µM; also: nearly all actives have a fitted effect of over 55% in size; also: potency is read from the fitted curve at half-maximal effect
Procedure, shortened: as §1

SMILES | Potency
C[C@](O)(CS(=O)(=O)c1ccc(F)cc1)C(=O)Nc1ccc(C#N)c(C(F)(F)F)c1 | inactive
O=P1(N(CCCl)CCCl)NCCCO1 (stereo unspecified) | inactive
COc1cccc2c1C(=O)c1c(O)c3c(c(O)c1C2=O)C[C@@](O)(C(=O)CO)CC3OC1CC(N2CCOC(OC)C2)C(O)C(C)O1 (stereo partly specified) | 46.5 nM (active)
O=C(O)CCCc1ccc(N(CCCl)CCCl)cc1 | inactive
